Bioassay records from PubChem BioAssay.
An excerpt weighted towards active compounds, which were near 3.9% of everything screened.
ALR inh: inhibitors of human sulfhydryl oxidase ALR. P55789. purified ALR, DTT oxidation, H2O2 HRP-luminol luminescence. inhibition, % (concentration not given with the values). 290,000 compounds, 3.8% hits. AID 485317;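 active means mean replicate inhibition above about 79%, with every replicate also reaching it, limit read from the data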
Target sequence (P55789 whole entry, looked up): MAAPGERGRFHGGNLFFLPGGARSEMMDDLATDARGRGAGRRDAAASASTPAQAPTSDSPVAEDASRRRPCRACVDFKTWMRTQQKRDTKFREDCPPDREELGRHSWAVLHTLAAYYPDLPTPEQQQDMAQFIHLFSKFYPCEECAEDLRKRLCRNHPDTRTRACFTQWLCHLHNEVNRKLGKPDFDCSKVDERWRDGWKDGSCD
CDK5 inh: CDK5/p35 (human) kinase inhibition. Q00535+Q15078. Recombinant CDK5/p35, ADP-Glo luminescence, 60 min. 330,000 compounds, 0.01% hits. inhibition, % at 10 µM;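 active means highest replicate inhibition of at least 50% and at least 75% of replicates reaching 50%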
NSD2 inh: blocks human histone methyltransferase NSD2; 310,000 compounds, 0.54% hits; O96028; inhibition, % at 12.5 µM; NSD2 peptide methylation, AlphaScreen, 120 min; in the data active means inhibition above about 50%
N-glyco inh: N-linked glycosylation inhibition | D54 ERlucT glycosylation luciferase reporter, 24 h; percent of 100 nM tunicamycin response | AID 588692 | reporter increase, % at 12.5 µM | 360,000 compounds, 0.23% hits;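 active means mean luciferase reporter signal, scaled so untreated is 0 and the glycosylation-blocking control 100, at or above a set limit in every replicate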;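 further: luciferase carries N-glycosylation sites so blocking glycosylation raises the light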
Casp6 inh: inhibitors of human caspase-6. purified caspase-6, Z-VEID-R110 cleavage fluorescence. inhibition, % at 12.5 µM. 350,000 compounds, 0.53% hits;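 active means mean inhibition across replicates at least about 35%, with every replicate also reaching that limit, limit read from the data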
SUMO Mot1 rescue: SUMOylation pathway inhibition by Mot1-301 growth rescue; S. cerevisiae Mot1-301 growth rescue, ATP luminescence, 38.5C; percent above DMSO median, 100 means doubled; 320,000 compounds, 1% hits; AID 2716; growth rescue, % at 18.8 µM;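 active means every valid replicate shows activation above 250% relative to neutral control wells; inactive means the rest, any valid replicate at or below 250%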
Alpha artifact: AlphaScreen assay artifact in NSD2 counter-screen | 1,500 compounds, 9.4% hits | AID 1053174 | AC35, µM (highest dose often 10 µM) | AlphaScreen artifact counterscreen, preloaded methylated H4 peptide | shares compounds with NSD2 inh; call rule not given here
Hits are given with their value; i = inactive; nt = no result given.

SMILES	ALR inh	CDK5 inh	NSD2 inh	N-glyco inh	Casp6 inh	SUMO Mot1 rescue	Alpha artifact
N=c1c(C(=O)NCc2ccco2)cc2c(=O)n3ccccc3nc2n1C1CCCC1	i	i	66	i	99	i	i
COCCN(C(=O)CCC(=O)Nc1cc(C)on1)C(C(=O)NC(C)(C)C)c1ccccc1Cl (configuration not stated)	nt	i	140	i	i	i	i
NS(=O)(=O)c1ccc(CCNC(=O)CSc2ncnc3ccccc23)cc1	i	i	i	i	nt	i	nt
O=C(CCCN1C(=O)/C(=C/c2ccco2)SC1=S)Nc1cccc(C(=O)O)c1	i	i	125	i	55	i	i
COc1ccc(C=C(c2nc3ccccc3s2)c2nc3ccccc3s2)cc1O	i	i	58.6	29.0	nt	i	i
C[C@H](CO)N1C[C@H](C)[C@@H](CN(C)S(=O)(=O)c2cccs2)Oc2c(NC(=O)C3CCOCC3)cccc2C1=O	nt	nt	nt	nt	i	nt	nt
C[C@@H](NC(=O)C[C@H]1C[C@H]2c3cc(NC(=O)c4ccc5c(c4)OCO5)ccc3O[C@H]2[C@@H](CO)O1)c1ccccc1	nt	nt	nt	nt	i	nt	nt
O=C(Cc1cccnc1)N[C@@H]1CC[C@@H](CCNS(=O)(=O)c2ccccc2Cl)O[C@@H]1CO	nt	nt	nt	nt	i	nt	nt
O=C(NCCCn1ccnc1)C1CCN(S(=O)(=O)c2ccc(F)cc2)CC1	i	i	57.0	i	i	i	i
CCC(C)(C)n1nnnc1C(c1ccc(OC)c(OC)c1)N1CCN(c2ccccc2)CC1 (configuration not stated)	i	i	i	i	nt	i	nt
CC12CC3(C)CC(C)(C1)CC(C(=O)NC1=NCCS1)(C2)C3	nt	i	121	i	nt	i	i
O=c1[nH]c2cc([N+](=O)[O-])ccc2c2ccccc12	nt	i	i	i	i	nt	nt
Cc1cc([N+](=O)[O-])cc2c1NC(=O)C2(O)N1CCOCC1 (configuration not stated)	i	i	59.2	i	i	i	i
Cc1cc(C)n2cc(CSc3nc4ccccc4s3)nc2n1	nt	nt	i	i	nt	i	nt
O=C(OCc1ccc(Cl)c(Cl)c1)c1cccnc1Cl	i	i	107	i	i	i	i
COc1ccccc1NC(=O)N1CC(=O)N2[C@H](CO)[C@@H](c3ccc(-c4ccc(C)cc4)cc3)[C@@H]2C1	nt	nt	nt	nt	i	nt	nt
C[C@@H]1CN([C@H](C)CO)C(=O)c2c(c3ccccc3n2C)-c2ccccc2CO[C@@H]1CN(C)C(=O)c1ccccc1	nt	nt	nt	nt	i	nt	nt
CCc1nnc(NC(=O)COc2ccc3c(c2)OCO3)s1	i	i	100	i	i	260	i
CCOC(=O)C1=C(C)OC2(O)c3ccccc3C(=O)C12O (configuration not stated)	i	nt	107	i	i	i	i
O=C(COC(=O)c1cc(S(=O)(=O)N2CCOCC2)ccc1F)c1ccc[nH]1	i	i	69.3	i	nt	i	i
Cc1nc(-[n+]2nc(-c3ccncc3)nn2-c2ccccc2)sc1C	nt	nt	69	i	i	nt	2.1µM
COc1ccccc1NC(=S)Nc1cccc2cnccc12	i	i	82	i	i	i	i
CC(=O)Nc1ccc(SCCC2CCCCN2C)cc1 (configuration not stated)	nt	i	88	i	i	i	i
COc1ccc2nc(NC(=O)c3cccs3)sc2c1	i	nt	i	i	i	i	nt
Cc1ccc(/C=N/n2c(COc3ccccc3)n[nH]c2=S)s1	i	i	i	i	i	i	nt
SMILES	ALR inh	CDK5 inh	NSD2 inh	N-glyco inh	Casp6 inh	SUMO Mot1 rescue	Alpha artifact
CCOc1ccc(-n2c(N)c(C(=O)NCc3cccnc3)sc2=S)cc1	i	i	i	i	nt	i	nt
O=C(NCCC(=O)N1CCc2ccccc21)c1ccco1	nt	i	68	i	i	i	i
COc1cccc(NC(=O)N2C[C@H](O)COC[C@H]3O[C@@H](CC(=O)NC4CCCC4)CC[C@@H]32)c1	nt	nt	nt	nt	i	nt	nt
O=C1NC(=S)S/C1=C\c1cc2ccccc2nc1N1CCCCC1	97.0	i	83.3	i	i	i	i
O=C(Nc1ccc(Cl)cc1)N1C[C@H]2[C@@H](c3ccccc31)[C@@H](CO)N2CC1CCCCC1	nt	nt	nt	nt	i	nt	nt
COCCNCCCOc1ccc(Br)cc1Cl	i	i	i	i	nt	i	nt
